Sampled rows, rich in hits. Any-hit rate of the full collection: about 2.2%.
dFosB activator: enhances mouse delta FosB homodimer DNA binding. activation, % at 25 µM. P13346. 340,000 tested, 0.99% active. purified delta FosB, TAMRA-CDK5 oligo fluorescence polarization; percent of positive-control signal above neutral wells. AID 493131;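 active = mean activation above about 17%, with every replicate also reaching it, limit read from the data, passing the limit was not always enough; inconclusive = only one of the two conditions met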
Target sequence (P13346 whole entry, looked up): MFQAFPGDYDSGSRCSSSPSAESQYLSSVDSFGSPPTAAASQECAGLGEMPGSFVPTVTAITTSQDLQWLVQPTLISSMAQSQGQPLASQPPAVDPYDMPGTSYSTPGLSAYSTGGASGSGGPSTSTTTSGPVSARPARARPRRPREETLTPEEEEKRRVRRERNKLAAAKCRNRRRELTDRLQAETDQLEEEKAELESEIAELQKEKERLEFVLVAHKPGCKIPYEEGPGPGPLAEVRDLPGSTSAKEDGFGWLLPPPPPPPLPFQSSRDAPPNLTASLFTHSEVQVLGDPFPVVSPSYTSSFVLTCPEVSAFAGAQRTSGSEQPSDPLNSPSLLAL
NALP3 yeast inh: inhibitors of NALP3 inflammasome in yeast. inhibition, % at 10 µM. AID 2825. 330,000 tested, 0.39% active. Yeast reconstituted NLRP3/ASC/caspase-1, beta-gal luminescence, 24 h;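 active = inhibition of 50% or more; inactive = inhibition below 50%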
ZTA counter: blocks Epstein-Barr virus ZTA, an EBNA-1 counter-screen | AID 2234 | 320,000 tested, 0.15% active | P03206 | ZTA-DNA binding, fluorescence polarization | inhibition, % at 11 µM; in the data active = inhibition above about 33%
Target sequence (P03206 whole entry, looked up): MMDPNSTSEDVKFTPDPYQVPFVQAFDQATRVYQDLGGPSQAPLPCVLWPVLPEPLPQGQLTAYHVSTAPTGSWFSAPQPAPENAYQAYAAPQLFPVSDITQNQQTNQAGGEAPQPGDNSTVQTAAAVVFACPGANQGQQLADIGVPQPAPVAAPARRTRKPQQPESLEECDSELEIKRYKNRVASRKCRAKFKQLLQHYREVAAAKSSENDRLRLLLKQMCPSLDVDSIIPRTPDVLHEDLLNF
PolyA inh: blocks polyadenylation in yeast reporter cells. AID 1875. 300,000 tested, 0.02% active. activity score, % at 12 µM. S. cerevisiae SKY197-pL101 polyadenylation reporter, beta-gal luminescence; efflux-impaired pdr1/pdr3 knockout yeast; score 100 = 6 SD above DMSO;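 active = lowest replicate activity score at least 50, where 100 means six control SD above control mean; inconclusive = lowest score under 50 but half or more replicates reach 50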;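 note: yeast exposed to compound for 9 h at 30 °C; higher score means more reporter readthrough which indicates perturbed polyadenylation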
NALP1 yeast inh: inhibitors of NALP1 inflammasome in yeast; S. cerevisiae NALP1/ASC/caspase-1 growth, X-gal OD620, 72 h; inhibition, % at 10 µM; 280,000 tested, 0.61% active; in the data active = inhibition mostly above about 24%, no sharp cut-off; inactive = mostly below about 32%
EBNA-1 inhibitor: blocks EBNA-1 binding to DNA; AID 1950; inhibition, % at 14.8 µM; 300,000 tested, 0.34% active; EBNA-1 DNA binding, fluorescence polarization; in the data active = inhibition above about 28%
EBNA-1 inh conf: EBNA-1 (EBV) inhibition, confirmation. shares compounds with EBNA-1 inhibitor. Recombinant EBNA-1 DBD, Cy5-DNA fluorescence polarization. inhibition, % at 14.8 µM. 830 tested, 35% active;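 active = mean inhibition across replicates above a set limit taken from the earlier primary screen, cut at about 28% in these data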
ZTA DNA inh trip: ZTA (EBV) inhibition, triplicate counter-screen; 830 tested, under 10 active; inhibition, % at 11.1 µM; shares compounds with EBNA-1 inhibitor; Zta-ZRE DNA binding, Cy5 fluorescence polarization;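 active = mean inhibition over triplicates above a set limit taken from the primary EBNA-1 screen, cut at about 37% in these data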;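 note: purified full length Zta protein with Cy5 labeled ZRE DNA probe; inhibitors lower polarization by freeing the labeled DNA probe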
Each line names hits and unclear results; the compound was inactive in the other large screens (follow-up assays come after a bar, where shown).

COc1ccc(N2CCN(CCNC(=O)Nc3ccc(C)cc3Cl)CC2)cc1	none
COc1ccccc1NS(=O)(=O)c1cccc(-n2c(O)c(C=Nc3ccccc3C(=O)O)c3ccccc3c2=O)c1	EBNA-1 inhibitor 36 | EBNA-1 inh conf inactive | ZTA DNA inh trip inactive
O=C(N/N=C/c1ccccc1F)c1cc2c(ccc3ccccc32)o1	none
CCOC(=O)C1CCN(C(=O)CCn2c(=O)c3cccn3c3cccnc32)CC1	none
COc1ccc(CNS(=O)(=O)NCc2ccc(C)cc2)cc1	EBNA-1 inhibitor 56 | EBNA-1 inh conf inactive | ZTA DNA inh trip inactive
O=C1N/C(=C\c2ccccc2)C(O)=C1C=NCc1ccccc1	EBNA-1 inhibitor 33 | EBNA-1 inh conf inactive | ZTA DNA inh trip inactive
CCCCC(=O)Nc1nnc(SCC(=O)NC2CCCC2)s1	none
Cc1c(Cc2ccccc2)c(=O)oc2c(C)c(OCc3nn[nH]n3)ccc12	none (no result: PolyA inh)
Cc1ccc(NC(=O)CSc2nnc(-c3ccc(S(=O)(=O)N4CCCC4)cc3)o2)cc1C	dFosB activator 70, EBNA-1 inhibitor 108 (no result: PolyA inh) | EBNA-1 inh conf 56 | ZTA DNA inh trip 194
Cc1ccc(C(=O)NCCCN2CCOCC2)c(C)c1	none
OC(CN1C2=NCCCN2c2ccccc21)c1ccc2c(c1)OCO2 (centres undefined)	none
O=C(CSc1nc2ccc(NC(=O)CSc3nnnn3-c3ccccc3)cc2s1)Nc1ccccc1	EBNA-1 inhibitor 49 | EBNA-1 inh conf 61 | ZTA DNA inh trip inactive
COc1n[nH]c(C(=O)Nc2nc3ccccc3s2)c1[N+](=O)[O-]	EBNA-1 inhibitor 34 | EBNA-1 inh conf inactive | ZTA DNA inh trip inactive
CCOC(=O)c1sc(NC(=O)CSc2nnnn2-c2ccc(C)cc2C)nc1C	none
O=c1[nH]n(Cc2ccccc2)c2ccccc12	none
COc1ccccc1C(=O)Nc1nc2ccccc2s1	EBNA-1 inhibitor 31 | EBNA-1 inh conf inactive | ZTA DNA inh trip inactive
COc1cc(OC)cc(C(=O)Nc2nnc(SCC(=O)NCc3ccco3)s2)c1	none
CC(=O)C1=C(O)C(=O)N(CCCn2ccnc2)C1c1ccc(Br)cc1 (centres undefined)	EBNA-1 inhibitor 40 | EBNA-1 inh conf inactive | ZTA DNA inh trip inactive
COCCOC(=O)c1c(NC(=O)COC(=O)Cc2cccc(OC)c2)sc(C(N)=O)c1C	EBNA-1 inhibitor 39 | EBNA-1 inh conf 98 | ZTA DNA inh trip inactive
CCn1nnc(-c2ccccc2NC(=O)c2cccc(-n3cnnn3)c2)n1	EBNA-1 inhibitor 87 | EBNA-1 inh conf 83 | ZTA DNA inh trip inactive
CC(C)(C)c1nc(SCC(=O)Nc2ccc3c(c2)OCCO3)c2ccccc2n1	EBNA-1 inhibitor 46 | EBNA-1 inh conf inactive | ZTA DNA inh trip inactive
CCc1cccc(C)c1NC(=O)COC(=O)CNS(=O)(=O)/C=C/c1ccccc1	none
COc1cccc2c1C(=O)CC1C2CCC2CC(=O)CCC21C (centres undefined)	none (no result: NALP1 yeast inh)
CC(=O)c1ccc(NC(=O)CSc2ccc(-c3ccc(-n4cccn4)cc3)nn2)cc1	none (no result: NALP1 yeast inh)
CCOC(=O)c1ccc(NC(=O)Cn2c(-c3nonc3N)nc3ccccc32)cc1	EBNA-1 inhibitor 31 | EBNA-1 inh conf 32 | ZTA DNA inh trip inactive
Cc1cc(C(=O)CSc2nnnn2-c2ccccc2)c(C)n1CC1CCCO1 (centres undefined)	EBNA-1 inhibitor 151 | EBNA-1 inh conf 93 | ZTA DNA inh trip inactive
O=C(CSc1nc2ccccc2s1)Nc1nccs1	EBNA-1 inhibitor 65 | EBNA-1 inh conf inactive | ZTA DNA inh trip inactive
Cc1ccccc1OCCCC(=O)Nc1nccs1	none
CN(Cc1ccccc1)C(=O)COC(=O)c1ccc[nH]c1=O	none (no result: ZTA counter, PolyA inh, NALP1 yeast inh, EBNA-1 inhibitor)
O=C(CSc1nnc(SCc2ccc(Cl)cc2)s1)N/N=C/c1c(Cl)cccc1Cl	EBNA-1 inhibitor 35 | EBNA-1 inh conf inactive | ZTA DNA inh trip inactive
Cc1cc(Cl)ccc1OCC(=O)NC(=S)Nc1ccccc1N1CCOCC1	EBNA-1 inhibitor 44 | EBNA-1 inh conf 38 | ZTA DNA inh trip inactive
Cc1cc(C(=O)CN2C(=O)NC3(CCCc4sccc43)C2=O)c(C)n1-c1ccc(Cl)cc1 (centres undefined)	EBNA-1 inhibitor 34 | EBNA-1 inh conf inactive | ZTA DNA inh trip inactive
COc1ccc2nc(-c3ccco3)c(-c3ccco3)nc2c1	none
O=C(c1cccc(S(=O)(=O)N2CCN(c3ccc(F)cc3)CC2)c1)N1CCN(c2ccccc2O)CC1	none (no result: NALP3 yeast inh, ZTA counter, PolyA inh, NALP1 yeast inh, EBNA-1 inhibitor)
O=C(NCCO)C(=O)NCC1OCCCN1S(=O)(=O)c1cc(F)ccc1F (centres undefined)	none
CCN(CC)CCN(C(=O)c1ccc2c(c1)OCCO2)c1nc2c(Cl)cccc2s1	none
Cc1ccc(NS(=O)(=O)Cc2ccccc2)cc1Cl	none
O=C(N/N=C/c1ccc2c(c1)OCO2)c1cc2ccccc2o1	EBNA-1 inhibitor 30 | EBNA-1 inh conf inactive | ZTA DNA inh trip inactive
Cn1cccc1/C=C1\SC(=S)N(NC(=O)c2ccccc2O)C1=O	none
O=C1c2cccnc2C(=O)N1Cc1ccc(S(=O)(=O)N2CCOc3ccccc32)cc1	none
N#C/C(=N\Nc1cccc(C(F)(F)F)c1)C(=O)c1csc(-c2cccnc2)n1	EBNA-1 inhibitor 50 (no result: NALP1 yeast inh) | EBNA-1 inh conf inactive | ZTA DNA inh trip inactive
CCS(=O)(=O)N1CCN(S(=O)(=O)c2ccc(S(=O)(=O)NC3CC3)cc2)CC1	EBNA-1 inhibitor 48 | EBNA-1 inh conf 44 | ZTA DNA inh trip inactive
COc1ccc(C(C(=O)NC2CCCC2)N(Cc2cccnc2)C(=O)Cc2cccs2)c(OC)c1 (centres undefined)	none
Cc1ccc(S(=O)(=O)/N=C(\N)Nc2nc(C)c3ccc(C)cc3n2)cc1	EBNA-1 inhibitor 37 | EBNA-1 inh conf inactive | ZTA DNA inh trip inactive
COC(=O)N1c2ccccc2C=Cc2ccccc21	none
CS(=O)(=O)c1ccc(-c2cccc(NC(=O)c3ccc(Br)o3)c2)nn1	EBNA-1 inhibitor 38 (no result: NALP1 yeast inh) | EBNA-1 inh conf 28 | ZTA DNA inh trip inactive
COC(=O)c1ccc(Cn2cnc3c(cnn3-c3ccc(Cl)cc3)c2=O)o1	EBNA-1 inhibitor 46 | EBNA-1 inh conf inactive | ZTA DNA inh trip inactive
COc1ccccc1/C=C/C(=O)OCC(=O)NC1CCCCCCC1	none (no result: ZTA counter, PolyA inh, NALP1 yeast inh, EBNA-1 inhibitor)
